Among the data in PubChem BioAssay (EPA / NIEHS) are outcome and AC50 values, retold here.

Each structure is given as a SMILES string. Activity calls are given as the source filed them. How the source made its calls: active means hit-call score of the fitted dose curve at least 0.9, where 1 is the maximum; inactive means score below 0.9.

Read-out in one test: Paternally Expressed 10 (PEG10), PEG10 (gene 23089)
Kind of test: LTEA_HepaRG_PEG10: Life Technologies and Expression Analysis (LTEA) Assay for Paternally Expressed 10 (PEG10) using HepaRG (AID 2283520).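 On AC50: differentiated HepaRG human liver cells in serum-free induction medium with 0.5% DMSO; PEG10 transcript by qRT-PCR normalised to ACTB GAPDH and POLR2A.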 As to conditions: mRNA level, 48 h; actives raise or lower the signal. The procedure, abridged: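 Human HepaRG cultures are dosed for 48 h across an eight-point half-log series starting at 100 uM, with 0.5% DMSO as vehicle and baseline. Gain or loss of PEG10 transcript is measured by qRT-PCR and fitted in both directions.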
`S=c1[nH]c2ccccc2s1`: the outcome was inactive.

As for `Oc1ccccc1O`, the molecule was classed as inactive.

Broadly, the AC50 is the concentration at which the activity in the assay is half-maximal. `CCc1cc(C2=C(C(=O)O)N(c3ccccc3C(F)(F)F)S(=O)(=O)c3ccccc32)cc2c1OCO2`: the AC50 was 28.5 µM (active).

`CC(C)(C)c1ccccc1`: the call was inactive.

For `COc1ccc(C(=O)Nc2nc3ccccc3c(NCc3ccccc3)c2C#N)cc1`, the AC50 was 16.1 µM (active).

On to `CCCC[C@H]1CN(CC2CCOCC2)C(=O)OC12CCN(C1(C)CCN(C(=O)c3c(C)ncnc3C)CC1)CC2`, for which the molecule was called inactive.

For the molecule `O=C1NC(=O)C(c2ccccc2)(c2ccccc2)N1`, the molecule was classed as inactive.

For the molecule `CCc1nc(N)nc(N)c1-c1ccc(Cl)cc1`, the AC50 is 38.9 µM (active).

For `O=C1O[C@H]([C@H](O)CO)C(O)=C1O`, the molecule was called inactive.

`O=C(Oc1ccccc1)c1cccc(C(=O)Oc2ccccc2)c1`: the result was inactive.

For `O=C(NS(=O)(=O)/C=C/c1cccs1)c1ccc(F)cc1Br`, the AC50 was 50 µM (active).

For `Nc1nc(=S)c2[nH]cnc2[nH]1`, the AC50 was 7.2 µM (active).

Regarding `CC(N)=O`, the molecule was called inactive.

As to `CCCCCCCCCC[N+](C)(C)[O-]`, the call was inactive.

As for `CC(COCC(C)OC(=O)c1ccccc1)OC(=O)c1ccccc1` (configuration not stated), the molecule was classed as inactive.

On to `C/C=C/C=C/C(=O)O`, for which the result was inactive.

For the molecule `CC(C)c1cccc(C(C)C)c1NC(=O)NS(=O)(=O)c1cc(C(C)(C)O)co1`, the result was inactive.

As to `NC(=Nc1ccccc1)Nc1ccccc1`, the AC50 was 19.3 µM (active).

With `CC(C)(O)c1ccc(CNC(=O)c2cccnc2Oc2ccc(F)cc2)cc1`, the result was inactive.

`O=Cc1ccccc1C=O`: the result was inactive.

Consider `Cc1cn([C@H]2C=C[C@@H](CO)O2)c(=O)[nH]c1=O`, for which the molecule was classed as inactive.

As to `O=C1c2c(O)cccc2Cc2cccc(O)c21`, the molecule was classed as inactive.

Consider `CC(C)NCC(O)c1ccc(O)c(O)c1` (configuration not stated), for which the AC50 was 0.149 µM (active).

With `CC(=O)O`, the call was inactive.

For `COc1ccc(OC(F)(F)F)cc1CN[C@H]1CCCN[C@H]1c1ccccc1`, the AC50 was 55.2 µM (active).

In the case of `CN(C)C(=O)NC1(c2ccccc2)CCN(CC[C@@]2(c3ccc(F)c(F)c3)CN(C(=O)c3ccccc3)CCO2)CC1`, the AC50 was 1.35 µM (active).

Consider `CCCCCCCCCCCCCCOS(=O)(=O)O`, for which the result was inactive.

As to `CC(=O)CC(c1ccccc1)c1c(O)c2ccccc2oc1=O` (configuration not stated), the result was inactive.

For `NC1CCCCC1`, the outcome was inactive.

Read-out in a further test: Protein phosphatase 2A (PPP2R4), PTPA (gene 5524)
Kind of test: LTEA_HepaRG_PPP2R4: Life Technologies and Expression Analysis (LTEA) Assay for Protein phosphatase 2A (PPP2R4) using HepaRG (AID 2283522). To be noted: mRNA level, 48 h; actives raise or lower the signal. The method, boiled down:
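Cells were plated, cultured 48 h, switched to serum-free induction medium, then dosed for 48 h (8 points, max 100 uM, 0.5% DMSO). RNA was isolated and PPP2R4 expression measured by TaqMan qRT-PCR.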
Regarding `S=c1[nH]c2ccccc2s1`, the molecule was called inactive.

As to `Oc1ccccc1O`, the call was inactive.

`CCc1cc(C2=C(C(=O)O)N(c3ccccc3C(F)(F)F)S(=O)(=O)c3ccccc32)cc2c1OCO2`: the molecule was called inactive.

As for `CC(C)(C)c1ccccc1`, the molecule was classed as inactive.

As to `COc1ccc(C(=O)Nc2nc3ccccc3c(NCc3ccccc3)c2C#N)cc1`, the result was inactive.

`CCCC[C@H]1CN(CC2CCOCC2)C(=O)OC12CCN(C1(C)CCN(C(=O)c3c(C)ncnc3C)CC1)CC2`: the result was inactive.

Consider `O=C1NC(=O)C(c2ccccc2)(c2ccccc2)N1`, for which the outcome was inactive.

Regarding `CCc1nc(N)nc(N)c1-c1ccc(Cl)cc1`, the outcome was inactive.

In the case of `O=C1O[C@H]([C@H](O)CO)C(O)=C1O`, the outcome was inactive.

Take `O=C(Oc1ccccc1)c1cccc(C(=O)Oc2ccccc2)c1`: the call was inactive.

For the molecule `O=C(NS(=O)(=O)/C=C/c1cccs1)c1ccc(F)cc1Br`, the call was inactive.

For `Nc1nc(=S)c2[nH]cnc2[nH]1`, the molecule was classed as inactive.

Consider `CC(N)=O`, for which the molecule was called inactive.

`COC(=O)[C@H]1[C@H]2C[C@@H]3c4[nH]c5cc(OC)ccc5c4CCN3C[C@H]2C[C@@H](OC(=O)c2cc(OC)c(OC)c(OC)c2)[C@@H]1OC`: the outcome was inactive.

As for `CCCCCCCCCC[N+](C)(C)[O-]`, the molecule was classed as inactive.

On to `CC(COCC(C)OC(=O)c1ccccc1)OC(=O)c1ccccc1` (configuration not stated), for which the molecule was called inactive.

Consider `C/C=C/C=C/C(=O)O`, for which the outcome was inactive.

For `CC(C)c1cccc(C(C)C)c1NC(=O)NS(=O)(=O)c1cc(C(C)(C)O)co1`, the molecule was called inactive.

Take `NC(=Nc1ccccc1)Nc1ccccc1`: the outcome was inactive.

In the case of `CC(C)(O)c1ccc(CNC(=O)c2cccnc2Oc2ccc(F)cc2)cc1`, the result was inactive.

Take `O=Cc1ccccc1C=O`: the molecule was called inactive.

Consider `Cc1cn([C@H]2C=C[C@@H](CO)O2)c(=O)[nH]c1=O`, for which the call was inactive.

`O=C1c2c(O)cccc2Cc2cccc(O)c21`: the outcome was inactive.

As for `CC(C)NCC(O)c1ccc(O)c(O)c1` (configuration not stated), the AC50 is 0.155 µM (active).

On to `CC(=O)O`, for which the result was inactive.

Consider `COc1ccc(OC(F)(F)F)cc1CN[C@H]1CCCN[C@H]1c1ccccc1`, for which the AC50 was 90 µM (active).

For `CN(C)C(=O)NC1(c2ccccc2)CCN(CC[C@@]2(c3ccc(F)c(F)c3)CN(C(=O)c3ccccc3)CCO2)CC1`, the result was inactive.

With `CCCCCCCCCCCCCCOS(=O)(=O)O`, the result was inactive.

On to `CC(=O)CC(c1ccccc1)c1c(O)c2ccccc2oc1=O` (configuration not stated), for which the molecule was classed as inactive.

Take `NC1CCCCC1`: the outcome was inactive.

Read-out in a further test: Phosphatase and tensin (PTEN), PTEN (gene 5728)
Nature of the test: LTEA_HepaRG_PTEN: Life Technologies and Expression Analysis (LTEA) Assay for Phosphatase and tensin (PTEN) using HepaRG (AID 2283523). To be noted: mRNA level, 48 h; actives raise or lower the signal. The method, boiled down:
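HepaRG, 48 h exposure, 8-pt half-log series from 100 uM top, 0.5% DMSO vehicle, duplicates. Readout: Fluidigm qRT-PCR of PTEN transcript; housekeeping normalization (ACTB, GAPDH, POLR2A). Gain or loss fitted relative to DMSO baseline.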
Take `S=c1[nH]c2ccccc2s1`: the outcome was inactive.

Regarding `Oc1ccccc1O`, the molecule was called inactive.

`CCc1cc(C2=C(C(=O)O)N(c3ccccc3C(F)(F)F)S(=O)(=O)c3ccccc32)cc2c1OCO2`: the outcome was inactive.

Take `CC(C)(C)c1ccccc1`: the result was inactive.

For the molecule `COc1ccc(C(=O)Nc2nc3ccccc3c(NCc3ccccc3)c2C#N)cc1`, the molecule was classed as inactive.

As for `CCCC[C@H]1CN(CC2CCOCC2)C(=O)OC12CCN(C1(C)CCN(C(=O)c3c(C)ncnc3C)CC1)CC2`, the call was inactive.

For the molecule `O=C1NC(=O)C(c2ccccc2)(c2ccccc2)N1`, the molecule was called inactive.

Consider `CCc1nc(N)nc(N)c1-c1ccc(Cl)cc1`, for which the outcome was inactive.

As for `O=C1O[C@H]([C@H](O)CO)C(O)=C1O`, the molecule was called inactive.

As for `O=C(Oc1ccccc1)c1cccc(C(=O)Oc2ccccc2)c1`, the molecule was classed as inactive.

On to `O=C(NS(=O)(=O)/C=C/c1cccs1)c1ccc(F)cc1Br`, for which the molecule was called inactive.

Take `Nc1nc(=S)c2[nH]cnc2[nH]1`: the result was inactive.

Regarding `COC(=O)[C@H]1[C@H]2C[C@@H]3c4[nH]c5cc(OC)ccc5c4CCN3C[C@H]2C[C@@H](OC(=O)c2cc(OC)c(OC)c(OC)c2)[C@@H]1OC`, the call was inactive.

Turning to `CCCCCCCCCC[N+](C)(C)[O-]`, the molecule was classed as inactive.

For the molecule `CC(COCC(C)OC(=O)c1ccccc1)OC(=O)c1ccccc1` (configuration not stated), the molecule was called inactive.

As to `C/C=C/C=C/C(=O)O`, the result was inactive.

As to `CC(C)c1cccc(C(C)C)c1NC(=O)NS(=O)(=O)c1cc(C(C)(C)O)co1`, the result was inactive.

Consider `NC(=Nc1ccccc1)Nc1ccccc1`, for which the molecule was called inactive.

As to `CC(C)(O)c1ccc(CNC(=O)c2cccnc2Oc2ccc(F)cc2)cc1`, the molecule was called inactive.

Regarding `O=Cc1ccccc1C=O`, the call was inactive.

`Cc1cn([C@H]2C=C[C@@H](CO)O2)c(=O)[nH]c1=O`: the outcome was inactive.

As to `O=C1c2c(O)cccc2Cc2cccc(O)c21`, the result was inactive.

As to `CC(C)NCC(O)c1ccc(O)c(O)c1` (configuration not stated), the result was inactive.

For the molecule `CC(=O)O`, the result was inactive.

`CN(C)C(=O)NC1(c2ccccc2)CCN(CC[C@@]2(c3ccc(F)c(F)c3)CN(C(=O)c3ccccc3)CCO2)CC1`: the molecule was called inactive.

Regarding `CCCCCCCCCCCCCCOS(=O)(=O)O`, the molecule was called inactive.

As for `CC(=O)CC(c1ccccc1)c1c(O)c2ccccc2oc1=O` (configuration not stated), the call was inactive.

On to `NC1CCCCC1`, for which the molecule was called inactive.
